{
  "source": "PubChem BioAssay (NCI)",
  "note": "The panel holds about 83,000 compounds, 20% with a hit somewhere; the sample as a whole holds those more often.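 A percent growth of 40 corresponds to 60% growth inhibition; 0 means no net growth; -100 means all cells died. Active threshold: below 10.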 Values without a mark were called inactive. Calls of active or inactive are those of the source.",
  "data": [
    {"test_system": "HL-60(TB) leukemia", "assay": "NCI-60 one-dose screen, 48 h (100 = growth as untreated, 0 = no growth, -100 = all killed)", "details": "10 µM unless noted", "values": [
      {"compound": "CN(C)C(=O)C1=NC(CO)C(=O)N(c2ccc(Cl)cc2)N1", "note": "(centres undefined)", "growth": "110%"},
      {"compound": "C#CCC#CCN1CCC[C@H]1C(=O)NCC(=O)OC", "growth": "105%"},
      {"compound": "O=C(Nc1ccc(Cl)cc1)Nc1nc2ccc([N+](=O)[O-])cc2s1", "growth": "-51% (active)"},
      {"compound": "CC(=O)C1=NN(c2ccc(Cl)cc2)C(=O)CN1C", "growth": "105%"},
      {"compound": "CCN(CC)CCOc1ccc(C(=C(c2ccccc2)C2CCCC2)c2ccc(OCCN(CC)CC)cc2)cc1", "growth": "-40.9% (active)"},
      {"compound": "Cc1cc(C)n(C(=O)c2sc(=S)n(-c3ccccc3)c2N=Nc2c(N)n[nH]c2N)n1", "growth": "110%"},
      {"compound": "C#CCn1cc(/C=N/Nc2nc(-c3ccc(Br)cc3)cs2)c2ccccc21", "growth": "107%"},
      {"compound": "COc1cc(/C=C/C(=O)c2ccccc2)ccc1Oc1nc(NCCO)nc(N2CCOCC2)n1", "growth": "81.6%"},
      {"compound": "CCNC(=O)Oc1ccc(/C(=C(/C)c2ccc(OC)cc2)c2ccc(OCCN3CCCCCC3)cc2)cc1", "growth": "22.5%"},
      {"compound": "CN1CCN(Cc2ccc(NC(=O)c3cncc(C#Cc4cnc5ccc(NC6CCOCC6)nn45)c3)cc2C(F)(F)F)CC1", "growth": "-45.2% (active)"},
      {"compound": "O=C1NC(=O)/C(=C/c2ccc(OCc3cc4ccccc4nc3Cl)cc2)S1", "growth": "100%"},
      {"compound": "C#C[C@]1(O)CC[C@H]2[C@@H]3CC=C4c5sc(Nc6nc(C)cc(OC)n6)nc5CC[C@]4(C)[C@H]3CC[C@@]21C", "growth": "12.1%"},
      {"compound": "N#Cc1cccc(NC(=O)c2cc(-c3ccc(F)cc3F)ccc2O)c1", "growth": "-29.2% (active)"},
      {"compound": "Oc1ccccc1-c1nnc(SCc2ccc(O)c3ncccc23)o1", "growth": "26.3%"}
    ]}
  ]
}
